From PubChem BioAssay AID1851 (National Center for Advancing Translational Sciences (NCATS), 2009)
The campaign covered roughly 16,000 compounds. About 5,100 (32%) were called active. About 25% were inconclusive and are not listed. The list shows a part of the results. A number with no mark means an inactive call. Calls follow the shape of the dose curve; as a rule, active = well fitted curve in the direction sought with a large enough effect; inconclusive = small, poorly fitted or top-dose-only effect, or effect the other way; inactive = no such curve, though single readings can be large or run the other way.

molecular target: Cytochrome P450 3A4 (Homo sapiens) (UniProt P08684); assay: Cytochrome panel assay with activity outcomes; conditions: recombinant CYP, pro-luciferin dealkylation, luminescence, p450-cyp3a4; series mostly up to 57.1 µM; activity, negative = inhibition: at the top concentration
% is scaled to controls: 0 for no effect and ±100 for the full control effect.

Cytochrome P450 3A4 (Homo sapiens), sequence (P08684 whole entry, looked up): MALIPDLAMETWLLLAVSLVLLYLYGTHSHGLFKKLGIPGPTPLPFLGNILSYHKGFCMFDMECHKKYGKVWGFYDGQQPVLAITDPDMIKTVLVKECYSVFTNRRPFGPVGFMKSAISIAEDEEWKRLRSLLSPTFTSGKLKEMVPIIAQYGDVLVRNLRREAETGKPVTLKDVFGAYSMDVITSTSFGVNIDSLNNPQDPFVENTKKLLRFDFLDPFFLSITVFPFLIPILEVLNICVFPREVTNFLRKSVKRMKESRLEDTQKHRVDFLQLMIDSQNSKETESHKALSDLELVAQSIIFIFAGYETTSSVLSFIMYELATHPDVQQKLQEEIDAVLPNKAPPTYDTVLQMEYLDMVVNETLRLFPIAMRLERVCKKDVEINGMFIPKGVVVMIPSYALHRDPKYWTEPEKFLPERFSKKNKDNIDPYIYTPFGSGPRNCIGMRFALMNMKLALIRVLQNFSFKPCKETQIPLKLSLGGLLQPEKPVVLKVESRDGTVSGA

SMILES | activity, negative = inhibition | AC50
O=C(c1nn(Cc2ccccc2)c(=O)c2ccccc12)N1CCN(C/C=C/c2ccccc2)CC1 |  | 2.24 µM (active)
Cc1ccc(NC(=O)C(C)N2C(=O)C3C4CC(C(Br)C4Br)C3C2=O)cc1 (stereo unspecified) |  | 5.62 µM (active)
Cc1ccc(S(=O)(=O)Oc2ccc(C3C4=C(CCCC4=O)OC4=C3C(=O)CCC4)cc2)cc1 |  | 6.31 µM (active)
COc1ccc2[nH]cc(CCNc3cc(-c4ccccc4C)ncn3)c2c1 |  | 5.01 µM (active)
CC1(C)Cc2c(sc3nc(-c4ccccc4)n(N)c(=O)c23)CO1 | -13.6% | 
CCCN(C(=O)Cc1nc(N)n[nH]1)C1(C(=O)Nc2ccccc2C)CCCCC1 |  | 1.12 µM (active)
CCCSc1nc(C)cc(C)c1S(=O)(=O)c1ccccc1C | -17.7% | 
Cc1ccc(NC(=O)CSCC(=O)Nc2ccc(N3CCOCC3)c(Cl)c2)cc1 |  | 3.55 µM (active)
CN(C)CCN1C(=O)C(O)=C(C(=O)c2cc3ccccc3o2)C1c1cccc(Br)c1 (stereo unspecified) | 27.7% [at 2.29 µM] | 
Cn1cc(-c2nc3cnc(N4CCNCC4)nc3n(Cc3ccc(F)cc3)c2=O)c2ccccc21 |  | 12.6 µM (active)
CC[N+](CC)(CC(=O)Nc1c(C)cccc1C)Cc1ccccc1 | -19.7% [at 25.6 µM] | 
C[C@@H](CC(=O)O)[C@@H](N)C(=O)O | -18.5% | 
c1csc(CNc2ncncc2-c2ccoc2)c1 |  | 2 µM (active)
CC1=NN(c2ccc(F)cc2)C(=O)C1C(c1cccc(O)c1)c1c(C)[nH]n(-c2ccc(F)cc2)c1=O (stereo unspecified) | 2.16% [at 2.29 µM] | 
COc1ccc(-c2cc(C(F)(F)F)nc(N3CCOCC3)n2)cc1OC |  | 15.8 µM (active)
O=C(Nc1ccc(N=Nc2ccccc2)cc1)c1ccc(Cl)cc1Cl | -0.112% | 
CCOc1ccc(NC(=O)c2ccc(OC)cc2)cc1 | 24.3% | 
Cc1onc(-c2ccccc2Cl)c1C(=O)NCC(=O)O |  | inactive
CN(C)c1nc(NCc2ccccc2)nc(N/N=C/c2ccc(Cl)cc2Cl)n1 |  | 2.24 µM (active)
O=C(O)Cn1ccnc1[N+](=O)[O-] | 1.73% [at 11.4 µM] | 
Cc1ccc(OCC(=O)Nn2cnc3ccccc32)cc1 |  | 7.94 µM (active)

SMILES | activity, negative = inhibition | AC50
Cc1ncc([N+](=O)[O-])n1CC(=O)NCc1ccccc1 | 0.475% | 
CN1CCc2ccccc2[C@@H]1Cc1ccccc1NC(=O)c1sc2ccccc2c1Cl |  | 1.58 µM (active)
COC(=O)c1ccc(NC(=S)N2CCN(Cc3cccc(C)c3)CC2)cc1 |  | 12.6 µM (active)
Cn1c(-c2sccc2OCc2ccccc2)n[nH]c1=S | 19.7% | 
CCSc1nnc(NC(=O)CSc2nc3c(cc2C#N)CCCC3)s1 |  | 10 µM (active)
O=C1C[C@@H](O)[C@@H](O)[C@H]2[C@@H]3C(=O)N(Cc4ccc5c(c4)OCO5)C(=O)[C@@H]3CC[C@H]12 |  | 3.98 µM (active)
COc1cccc(-c2nccc(NCc3ccccc3OC)n2)c1 |  | 2.51 µM (active)
CN(C)c1ccc(N=Cc2nc(-c3ccccc3)oc2O)cc1 |  | 14.1 µM (active)
COc1ccc(/C=C2\N=C(c3c(-c4ccccc4)noc3C)OC2=O)cc1OC | -39.1% | 
O=C(Oc1ccccc1)N1CCC[C@@]2(CCN(c3ccncc3)C2)C1 |  | 12.6 µM (active)
NCCCCC(=O)O | -3.14% | 
CC12CC(NC(=O)N1c1cccc(C(=O)NCc3ccccc3)c1)c1ccccc1O2 (stereo unspecified) | -2.24% | 
C[N+]1(C)CCC(=C(c2ccccc2)c2ccccc2)CC1 | -28% [at 25.6 µM] | 
CCOC(=O)C(=CNc1ncccc1C)C(=O)OCC |  | 12.6 µM (active)
Cc1ccc(C(=O)NNC(=O)CSc2nnc3c(n2)[nH]c2ccc(F)cc23)cc1 |  | 1.58 µM (active)
Cc1noc(C)c1C(=O)N1CCC[C@@]2(CCN(c3ccccc3)C2)C1 |  | 5.01 µM (active)
O=c1[nH]c(=O)n([C@@H]2C[C@H](O)[C@H](CO)O2)cc1C(F)(F)F | -12.5% [at 25.6 µM] | 
CCn1c(N)nc2ccccc21 | -22.1% | 
CCCCCCCCC(=O)N/N=C/c1ccccn1 | -18.3% | 
CCOC(=O)CC1NC(=O)c2ccccc21 (stereo unspecified) | 6.92% | 
c1cncc(-c2nc(NCCN3CCOCC3)c3ccccc3n2)c1 |  | 7.94 µM (active)

SMILES | activity, negative = inhibition | AC50
Cc1ccc(O)c(C(=O)c2cc(C#N)c(=O)n(-c3c(C)n(C)n(-c4ccccc4)c3=O)c2)c1 |  | 5.62 µM (active)
COc1ccc(NC(=O)C2(c3ccc(NC(=O)c4ccc(OC(C)=O)cc4)cc3)CCCC2)cc1 | -14.1% | 
COC(=O)c1ccccc1NC(=O)c1ccc(F)cc1 | -21% | 
Nc1ccc(-c2ccc(Nc3cc(S(=O)(=O)O)c(N)c4c3C(=O)c3ccccc3C4=O)cc2)c(S(=O)(=O)O)c1 | -1.65% [at 11.4 µM] | 
CCN(CC)C(=O)C1=C(C)NC(=S)NC1c1cn(-c2ccccc2)nc1-c1ccc(Cl)cc1 (stereo unspecified) |  | 7.08 µM (active)
CC(N)=NCc1cccc(CN)c1 | -12.2% | 
Cc1cc(Cc2cc(C)cc(C(C)(C)C)c2O)c(O)c(Cc2cc(C)cc(C(C)(C)C)c2O)c1 | -19.8% [at 11.4 µM] | 
COc1ccc2nc3oc(C(=O)NCc4cccs4)cc3cc2c1 | -23.2% | 
O=C(O)C[C@@H](C(=O)O)c1ccccc1[N+](=O)[O-] | 0.874% [at 11.4 µM] | 
CC(C)/C(=N/[N+](C)(C)C)c1ccccc1 | -14.9% [at 11.4 µM] | 
CC(=O)Oc1ccccc1C(=O)Oc1ccccc1C(=O)O | -1.9% [at 25.6 µM] | 
CCOC(=O)C(NC(=O)CC)(Nc1sc2c(c1C(=O)OC)CCN(C)C2)C(F)(F)F (stereo unspecified) |  | 12.6 µM (active)
COc1cccc(-c2ccc3ncnc(N4CCN(C)CC4)c3c2)c1 |  | 15.8 µM (active)
COc1cccc(Cn2c(NCc3cccnc3)nc3c2c(=O)n(C)c(=O)n3C)c1 |  | 3.16 µM (active)
C=CC[C@@H]1C=C[C@@H](O/N=C(/C)CCC(=O)OC[C@@H]2O[C@H](C#Cc3ccccc3)C=C[C@@H]2Oc2ccc(C)cc2)[C@@H](CO)O1 |  | 5.01 µM (active)
C/C(=N\OC(=O)c1ccccc1)c1cc(-c2ccc(Cl)cc2)no1 | -1.98% | 
Cc1cnn(-c2cc(N/N=C/c3ccccc3F)ncn2)c1 | -16.7% [at 2.29 µM] | 
COC(=O)c1cc(=O)n(C2CC2)c(=NC2CC2)s1 | -12.9% | 
CCC1=C(C)CN(C(=O)NCCc2ccc(S(=O)(=O)NC(=O)NC3CCC(C)CC3)cc2)C1=O (stereo unspecified) | -25.9% [at 25.6 µM] | 
